# Rows were chosen to be rich in hits. Some 2.3% of all compounds tested hit in one or more screens of this group.
# CHRM1 antagonist = human CHRM1 antagonism; P11229; CHO-K1 hM1, Fluo-8 calcium fluorescence, ACh EC80 antagonist; inhibition, % at 3 µM; hit rate 1.3% among 360,000; AID 588852;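 active means percent inhibition above its own plate's cutoff, namely the mean of that plate's compound wells plus 3 SD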;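 further: peak over basal fluorescence ratio during 140 s after agonist addition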
# Target sequence (P11229 whole entry, looked up): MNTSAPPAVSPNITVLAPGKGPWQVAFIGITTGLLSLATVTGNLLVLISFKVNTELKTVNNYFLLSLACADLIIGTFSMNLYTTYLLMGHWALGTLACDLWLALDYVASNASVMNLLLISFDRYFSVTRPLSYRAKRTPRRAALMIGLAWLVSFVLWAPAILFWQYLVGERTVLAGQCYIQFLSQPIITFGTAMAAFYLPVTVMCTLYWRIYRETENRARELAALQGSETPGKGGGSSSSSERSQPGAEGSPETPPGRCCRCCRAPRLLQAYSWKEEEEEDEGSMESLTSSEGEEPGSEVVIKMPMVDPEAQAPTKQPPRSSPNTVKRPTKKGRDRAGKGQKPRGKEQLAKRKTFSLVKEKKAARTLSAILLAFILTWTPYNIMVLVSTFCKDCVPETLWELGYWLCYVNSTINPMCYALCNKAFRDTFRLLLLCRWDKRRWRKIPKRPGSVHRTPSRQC
# CHO-K1 Ca antag = M1 antagonist counterscreen hit in parental CHO-K1 cells | ATP-induced calcium, Fluo-8 fluorescence | inhibition, % at 3 µM | hit rate 0.6% among 360,000;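 active means inhibition above a per-plate cutoff, the plate's mean sample inhibition plus 3 SD, cut at about 24% in these data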
# M1 ag = agonists of human M1 muscarinic receptor. P11229. CHO-K1 hM1, Fluo-8 calcium fluorescence, agonist mode; 0% DMSO, 100% acetylcholine EC100. activation, % at 3 µM. hit rate 0.33% among 360,000;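 active means activation above the run's mean compound activation plus 3 SD, cut at about 16% in these data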;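 further: peak over basal fluorescence ratio within a 140 s kinetic read after compound addition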
# M1 ag parental = nonselective activator or artifact in parental CHO-K1 cells. Fluo-8 calcium fluorescence; scaled to maximal ATP response, vehicle zero. activation, % at 3 µM. hit rate 0.48% among 360,000. AID 602248; in the data active means activation above about 15%;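 further: untransfected CHO-K1 host cells lacking M1 receptor as counterscreen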
# CHO-K1 Ca PAM = counter-screen for M1 PAMs: effect in parental CHO-K1 cells. ATP EC20, Fluo-8 calcium fluorescence; 0% at ATP EC20, 100% at ATP max. activation, % at 3 µM. hit rate 0.02% among 360,000. AID 602247;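 active means activation above the run cutoff, the mean activation of all test compounds plus 3 SD, cut at about 40% in these data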;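 further: peak over basal fluorescence ratio in a 140 s read after ATP addition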
# CHRM1 PAM = human CHRM1 positive allosteric modulation; P11229; CHO-K1 hM1, Fluo-8 calcium fluorescence, ACh EC20; 0% = ACh EC20, 100% = maximal ACh; AID 588819; hit rate 0.088% among 360,000; activation, % at 3 µM; in the data active means activation above about 19%, passing the limit was not always enough
# Numbers stand for hits; . = inactive; / = not tested or not shown; ! = not confirmed by another sample.
SMILES,CHRM1 antagonist,CHO-K1 Ca antag,M1 ag,M1 ag parental,CHO-K1 Ca PAM,CHRM1 PAM
Cc1cc(C(F)(F)F)nc(SCC(=O)Nc2c(C)n(C)n(-c3ccccc3)c2=O)n1,.,.,.,.,.,.
CC1CCC(C(C)C)C(OC(=O)Cn2c(-c3ccc(F)cc3)[n+](C)c3ccccc32)C1 (stereo not drawn),51,.,.,.,.,.
CC(=O)Nc1ccc(OCC(=O)Nc2ccc(Cl)c(S(=O)(=O)N3CCOCC3)c2)cc1,37,.,.,.,.,.
COc1cc2[nH]c3c(=O)n4c(nc3c2cc1OC)SCCC4,.,.,.,.,.,.
CC(NC(=O)COC(=O)CCN1C(=O)C2CC=CCC2C1=O)c1ccc(Br)cc1 (stereo not drawn),.,.,.,.,.,.
Cc1oc(-c2ccc(-c3ccccc3)cc2)nc1CN1CCN(CC(=O)N(C)C)CC1,.,.,.,.,.,.
Cn1cnnc1SCC(=O)NC1CCCN(Cc2ccccc2F)C1 (stereo not drawn),.,.,.,.,.,.
CCCCOc1cccc2c(=O)n(CC(=O)Nc3ccc4c(c3)OCCO4)ccc12,.,.,.,.,.,.
COc1ccc(OC)c(CCNC(=O)CN2C(=O)COc3ccc(S(=O)(=O)N4CCOCC4)cc32)c1,.,.,.,.,.,.
CN(C)S(=O)(=O)N1CCC(Oc2cccc(C(=O)NC3CCCCC3)c2)CC1,.,.,.,.,.,.
CNS(=O)(=O)c1cnccc1N1CCN(C)CC1,.,.,.,.,.,.
CN(C)CCNc1ncnc2oc(-c3ccccc3)c(-c3ccccc3)c12,.,.,.,16,.,.
NC1=NC[C@@H](CC2CCCCC2)N1CCc1cc(C(F)(F)F)cc(C(F)(F)F)c1,35,.,.,.,.,.
CC(=O)c1ccc(N2CCN(C(=O)CCC(=O)Nc3ccc4nc(N5CCN(C)CC5)cc(C)c4c3)CC2)cc1,.,.,.,.,.,.
CC(C)Cc1ccc(C(C)NC(=O)c2ccc(=O)[nH]c2)cc1 (stereo not drawn),.,.,.,15.4,.,.
Cc1csc2ncnc(N3CCN(S(=O)(=O)c4cccc(C(F)(F)F)c4)CC3)c12,46.5,25.7,.,.,.,.
O=C(c1ccc(Cl)cc1)C1CCCN(Cc2ccc(Oc3ncccn3)cc2)C1 (stereo not drawn),62,.,.,.,.,.
CCc1nnc2c(NCCc3ccccc3)nc3ccccc3n12,.,.,.,.,.,.
CC12CCC(C(=O)N(NC(=O)c3cc(Cl)ccc3O)C1=O)C2(C)C (stereo not drawn),.,.,.,.,.,.
CC(C)N1CCN(c2ccncc2S(=O)(=O)N2CCN(C)CC2)CC1,47,.,.,.,.,.
CCOC(=O)c1c(C)[nH]c(C(=O)COC(=O)c2ccccc2NC(=O)c2ccco2)c1C,.,32.2,.,.,.,.
COc1cc(OC)c(C2=NOC(C(=O)Nc3ccc4c(c3)OCO4)C2)cc1Cl (stereo not drawn),.,.,.,18,.,.
Cc1nc(S(=O)(=O)N2CCN(C3c4ccccc4-c4ccccc43)CC2)cn1C,.,.,.,.,.,.
CCCCn1nc(C(=O)NCC(c2cccs2)N2CCOCC2)c2ccccc2c1=O (stereo not drawn),.,.,.,.,.,.
O=c1[nH]c2ccccc2n2cnnc12,.,.,.,.,.,.
SMILES,CHRM1 antagonist,CHO-K1 Ca antag,M1 ag,M1 ag parental,CHO-K1 Ca PAM,CHRM1 PAM
O=C(NC(=S)Nc1ncccn1)c1ccc(Cl)cc1Cl,.,.,.,21,.,.
CC1CCC(C(C)C)C(OC(=O)Cn2c(-c3ccccc3)[n+](C)c3ccccc32)C1 (stereo not drawn),43!,.,.,.,.,.
CCN(CC)CC(C)(C)C(=O)/C=C/c1ccc(/C=C/C(=O)C(C)(C)CN(CC)CC)cc1,.,25,.,.,.,.
CCOC(=O)Nc1ccc2c(c1)N(C(=O)CCN1CCOCC1)c1ccccc1S2=O (stereo not drawn),78.0,.,.,.,.,.
Cc1cccc(OCC(=O)Nc2ccc3c(c2)nc(CCN2CCCCC2)n3C)c1,.,.,.,.,.,.
CCCCCCCCCCCCN1[C@@H](CC(=O)OC)c2cc(F)ccc2S1(=O)=O,.,.,.,.,.,32
COc1ccc(OC)c(S(=O)(=O)N2CCN(C34CC5CC(CC(C5)C3)C4)CC2)c1,48,.,.,.,.,.
COc1ccc(NC(=O)COc2ccc3c(C)cc(=O)oc3c2)cc1S(=O)(=O)N1CCCCC1,.,.,.,.,.,.
CCN1CCCC1CNCc1cccc(OC)c1OCc1ccccc1 (stereo not drawn),.,.,.,.,.,.
CC1(C(=O)Nc2cnc3ccccc3c2)CCN1Cc1ccc2ccccc2c1 (stereo not drawn),.,.,.,.,.,.
Cc1sc2ccccc2[n+]1CC(=O)c1ccccc1,.,.,.,.,.,.
COC(=O)CCC(NS(=O)(=O)OCC(Cl)(Cl)Cl)c1ccccc1 (stereo not drawn),.,.,.,.,.,.
Cc1c(C(=O)NCc2cccc([N+](=O)[O-])c2)sc(=O)n1Cc1ccccc1F,66.8,.,.,.,.,.
O=C(Cn1cc(Cl)c([N+](=O)[O-])n1)NCCC1=CCCCC1,.,.,.,.,.,.
O=C(Nc1ccc(Cl)c(Cl)c1)Nc1nccs1,.,34,.,.,.,.
O=S(=O)(Nc1ccc(Cc2ccncc2)cc1)c1ccc(Cl)c(Cl)c1,52,.,.,.,.,.
COc1ccc(NC(=O)c2cc(C3CCCCN3S(C)(=O)=O)on2)c(C)c1 (stereo not drawn),.,28,.,.,.,.
Nc1nc(N)c(N=O)c(Nc2cccc(Cl)c2)n1,/,.,/,.,.,/
O=C(C[C@@H]1C/C=C\CCCC(=O)OC[C@@H]2CCCN2C1=O)N[C@@H](CO)Cc1ccccc1,.,.,.,.,.,.
CN(C)c1ccc(C(=O)C=Cc2ccc([N+](=O)[O-])cc2)cc1,.,.,.,.,.,.
Fc1ccc(NC(=S)N2CCCN(c3ccc(C(F)(F)F)cn3)CC2)c(F)c1,34,24,.,.,.,.
CCCC(C)NC(=O)COC(=O)c1cccc(NS(C)(=O)=O)c1 (stereo not drawn),.,.,.,.,.,.
O=C(Cn1cc([N+](=O)[O-])cn1)NCc1cc2ccccc2[nH]1,.,.,.,.,.,.
Cc1c(NC(=S)NC(=O)Cc2ccccc2)cccc1C(=O)O,.,.,.,.,.,.
Cc1cccc(OCC(=O)Nc2ccc3c(c2)nc(CCN2CCN(c4ccccn4)CC2)n3C)c1,88,.,.,.,.,.
COC(=O)c1ccc(CN2CCC(CO)(Cc3cccc(OC)c3)CC2)cc1,75,.,.,.,.,.
CCc1ccc(OC)c(S(=O)(=O)Nc2ccc(Cc3ccncc3)cc2)c1,36,.,.,15,.,.
COc1ccc(CN(C)S(=O)(=O)c2nnc(NC(=O)c3cccc(F)c3)s2)cc1,.,23.8,.,.,.,.
